Inconclusive results are not listed. A call without a number means that no potency is given here. The source made the active and inactive calls. The call rests on the fitted dose curve; in most records, active means well fitted cell-killing curve with a large enough effect in the repeat runs; inconclusive means weak or mixed curves, or effect the other way; inactive means no such curve, though single readings can be large or run the other way.
Assay: qHTS assay to identify small molecule antagonists of the sonic hedgehog signaling (Shh) pathway - cell viability counter screen (AID 1259367); further: nearly all actives have a fitted effect of over 55% in size
Details: NIH/3T3 Gli1-Luc viability, CellTiter-Fluor, 24 h; series mostly up to 92.4 µM
Method in brief: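 NIH/3T3-derived Gli1-Luc reporter cells (2,000 per well) rested 4 hr at 37 C, then received DMSO compounds plus conditioned medium. After 23 hr of treatment, CellTiter-Fluor was added for 1 hr at 37C and fluorescence read.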

Question: Which Potency does the source give for `CC(=O)NC(=O)c1ccccc1O` here?
Answer: inactive

Question: For `O=C1NC(=O)C2CC=CCC12` (stereo unspecified), which Potency is on record?
Answer: inactive

Question: Which Potency does the source give for `CC1=NN(c2cccc(S(=O)(=O)O)c2)C(=O)C1` here?
Answer: inactive

Question: Which Potency does the source give for `CCCc1nn(C)c2c(=O)[nH]c(-c3cc(S(=O)(=O)N4CCN(C)CC4)ccc3OCC)nc12` here?
Answer: inactive

Question: For `CN(C)C(=O)Oc1ccc[n+](C)c1`, which Potency is on record?
Answer: inactive

Question: Which Potency does the source give for `C=CC(C)(CCC=C(C)C)OC(=O)CC` (stereo unspecified) here?
Answer: inactive

Question: With `C[N+]12CCC(CC1)C(OC(=O)C(O)(c1ccccc1)c1ccccc1)C2` (stereo unspecified) as the compound, how does the Potency read?
Answer: inactive

Question: For `CC1=CCC(O)(C(C)C)CC1` (stereo unspecified), which Potency is on record?
Answer: inactive

Question: With `c1coc(CNc2ncnc3nc[nH]c23)c1` as the compound, how does the Potency read?
Answer: inactive

Question: With `Cc1onc(-c2c(Cl)cccc2Cl)c1C(=O)Cl` as the compound, how does the Potency read?
Answer: inactive

Question: For `CCCC(=O)O[C@]1(C(=O)CC)CC[C@H]2[C@@H]3CCC4=CC(=O)CC[C@]4(C)[C@H]3[C@@H](O)C[C@@]21C`, which Potency is on record?
Answer: inactive

Question: Which Potency does the source give for `NCCCC[C@H](N[C@@H](CCc1ccccc1)C(=O)O)C(=O)N1CCC[C@H]1C(=O)O` here?
Answer: inactive

Question: Which Potency does the source give for `CC(C)CC(C)(N)C#N` (stereo unspecified) here?
Answer: inactive

Question: Which Potency does the source give for `CCCCCCCCN1CCCC1=O` here?
Answer: inactive

Question: For `Nc1ccn([C@@H]2O[C@H](CO)[C@@H](O)C2(F)F)c(=O)n1`, which Potency is on record?
Answer: inactive

Question: Which Potency does the source give for `NC(=O)N1c2ccccc2CC(=O)c2ccccc21` here?
Answer: inactive

Question: With `CCCCOCCOC(=O)COc1cc(Cl)c(Cl)cc1Cl` as the compound, how does the Potency read?
Answer: inactive

Question: With `COc1cc2c(cc1OC)-c1cc3ccc(OC)c(OC)c3c[n+]1CC2` as the compound, how does the Potency read?
Answer: inactive

Question: For `CCOCC(C)O` (stereo unspecified), which Potency is on record?
Answer: inactive

Question: With `CC(C)COC(=O)c1ccc(N)cc1` as the compound, how does the Potency read?
Answer: inactive

Question: With `CC(COc1ccccc1)NN` (stereo unspecified) as the compound, how does the Potency read?
Answer: inactive

Question: With `CCCCCCCCCCOc1cc2c(=O)c(C(=O)OCC)c[nH]c2cc1OCC` as the compound, how does the viability change, negative = cytotoxic read?
Answer: 5.79% [at 8.39 µM] (inactive)

Question: For `C[N+]1(C)[C@@H]2CC(OC(=O)[C@H](CO)c3ccccc3)C[C@H]1[C@@H]1O[C@@H]12` (stereo partly specified), which Potency is on record?
Answer: inactive

Question: Which Potency does the source give for `COC(=O)Nc1ccc(Cl)c(Cl)c1` here?
Answer: inactive

Question: For `CC(C)c1ccc2ncccc2c1`, which Potency is on record?
Answer: inactive

Question: With `CC(=O)Nc1ccc(OCC(O)CNC(C)C)cc1` (stereo unspecified) as the compound, how does the Potency read?
Answer: inactive

Question: With `CCCCCC(=O)OCCc1ccccc1` as the compound, how does the Potency read?
Answer: inactive

Question: Which Potency does the source give for `C=CCCCCCCCCC(=O)OCC` here?
Answer: inactive

Question: With `CN1CC(=O)N/C1=N/C(=O)Nc1cccc(Cl)c1` as the compound, how does the Potency read?
Answer: inactive

Question: With `Cc1nc2ccc(CN(C)c3ccc(C(=O)N[C@@H](CCC(=O)O)C(=O)O)s3)cc2c(=O)[nH]1` as the compound, how does the Potency read?
Answer: inactive

Question: For `O=S(=O)(O)c1cc(O)c(O)c(S(=O)(=O)O)c1`, which Potency is on record?
Answer: inactive

Question: With `CCCCc1nc(Cl)c(CO)n1Cc1ccc(-c2ccccc2-c2nn[nH]n2)cc1` as the compound, how does the Potency read?
Answer: inactive

Question: Which Potency does the source give for `CCOC(=O)CCC(=O)OCC` here?
Answer: inactive

Question: Which Potency does the source give for `CC(C)(C#N)Nc1nc(Cl)nc(NC2CC2)n1` here?
Answer: inactive

Question: For `O=[N+]([O-])c1ccc(/C=N\O)o1`, which Potency is on record?
Answer: inactive

Question: Which Potency does the source give for `CCCOC(=O)CC` here?
Answer: inactive
